From PubChem BioAssay
An excerpt weighted towards active compounds, which were near 3.1% of everything screened.
EWS-Fli block – EWS/Fli transcriptional activity inhibition; A673 NR0B1-luciferase reporter, viability-normalised; inhibition, % at 12.6 µM; 0.67% of 350,000 active; AID 651661;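 active means mean inhibition of at least 50% after viability correction, with every replicate also passing that limit; inconclusive means mean reaches 50% but only one of two replicates passes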;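 further: firefly luciferase signal divided by Alamar Blue viability fluorescence both relative to DMSO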
INS-1E GSIS act – GLuc luminescence reporter in INS-1E cells, primary screen for activators of glucose-dependent secretion of insulin. activation, % at 16.6 µM. 0.61% of 370,000 active. INS-1E GLuc reporter insulin secretion, 2-3 h;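 active means lowest replicate activation of at least 40%, so every replicate reaches that level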
PAX8 reporter – inhibitors of PAX8 transcriptional activity in RMG-I cells; RMG-I TPO-luciferase reporter, SteadyGlo, 24 h; inhibition, % at 12.6 µM; 1.2% of 360,000 active; AID 652154;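 active means mean replicate inhibition at least 60% with every replicate also reaching 60%; inconclusive means only one of the two criteria is met; inactive means mean below 60% and not all replicates reaching 60%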;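 further: luciferase light reporting Pax8 driven TPO promoter activity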
C2C12 statin – suppressors of simvastatin-induced myotoxicity in C2C12 myotubes; 0.78% of 330,000 active; ATP luminescence, 48 h; scaled: DMSO 0, geranylgeraniol control 100; rescue of ATP level, % at 7.49 µM;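 active means mean ATP rescue above about 67%, or every replicate alone reaching that limit, limit read from the data, passing the limit was not always enough; inconclusive means no clear call, values can overlap the other calls; inactive means mean under the limit and some replicate under it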;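 further: myotubes were challenged with 10 µM simvastatin during compound exposure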
miR122 inh – miR-122 inhibition in Huh7 cells; activation (reporter increase), % at 12.5 µM; Huh7 miR-122 Renilla luciferase sensor, 48 h; neutral wells = 0, positive control = 100; 0.3% of 340,000 active;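 active means mean replicate activation score at least 90 and every replicate individually at or above 90; inconclusive means only one of the two criteria met; inactive means neither criterion met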;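 further: higher luciferase means less miR-122 activity so hits act as miR-122 inhibitors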
Env fusion inh – blocks HIV Env-driven cell-cell fusion | 1.1% of 360,000 active | HeLa-JRFL Env/CEM21 cell fusion, luciferase | AID 651610 | inhibition, % at 12.3 µM;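 active means mean replicate inhibition score of at least 50 and every replicate individually at or above 50; inconclusive means only one of the two criteria met; inactive means mean below 50 and not all replicates reaching 50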
A number is an active result; 0 = inactive; ? = inconclusive; - = no result shown; [ ] = remark or other dose.

SMILES	EWS-Fli block	INS-1E GSIS act	PAX8 reporter	C2C12 statin	miR122 inh	Env fusion inh
O=C(Nc1ccc(OCC(=O)N2CCOCC2)cc1)c1cncc(Br)c1	-	0	0	-	0	57
C[C@@H]1CN([C@@H](C)CO)C(=O)c2cc(C#Cc3ccccn3)cnc2O[C@H]1CN(C)C(=O)c1ccccn1	0	0	-	0	-	0
Cc1ccc(S(=O)(=O)N(C)C[C@@H]2OCCCC[C@H](C)Oc3ccc(NC(=O)Nc4ccc(F)cc4)cc3C(=O)N([C@H](C)CO)C[C@H]2C)cc1	0	0	64	0	0	0
CCCNC(=O)Nc1ccc2c(c1)OC[C@H](C)N(CC1CCCC1)C[C@@H](C)[C@@H](OC)CN(C)C2=O	0	0	0	0	-	0
CC(C)Cc1nc2oc3c(NCc4cccnc4)ncnc3c2c2c1CCC2	-	75	-	0	0	0
COc1ccc(S(=O)(=O)N(C)C[C@@H]2Oc3ccc(NC(=O)Cc4cn(C)c5ccccc45)cc3CC(=O)N([C@H](C)CO)C[C@H]2C)cc1	0	0	-	0	0	0
COC(=O)N(C)C[C@H]1OCc2ccccc2-c2c(n(C)c3ccccc23)C(=O)N([C@@H](C)CO)C[C@@H]1C	0	0	-	-	-	-
C[C@@H]1CN([C@@H](C)CO)C(=O)Cc2cc(NC(=O)Cc3cn(C)c4ccccc34)ccc2O[C@H]1CN(C)Cc1ccccc1	0	0	0	0	0	0
C[C@@H]1CN([C@H](C)CO)C(=O)c2cc(NC(=O)CCN3CCOCC3)ccc2O[C@H]1CN(C)C(=O)NC1CCCCC1	0	0	0	0	0	-
COC(=O)C1=C(C)N(Cc2ccc(Cl)cc2)C(=S)NC1c1cccc(F)c1 (configuration not stated)	0	-	0	-	-	0
Cc1ccc(C2CC(c3cccs3)=NN2C(=O)CCl)cc1 (configuration not stated)	64.8	0	0	0	0	0
C[C@H](O)C#Cc1ccc([C@H]2[C@H]3CN(C(=O)Nc4ccccc4)CCCCN3[C@H]2CO)cc1	0	0	69	0	0	-
COc1ccc(C(=O)/C=C/C(=O)N(CC(=O)NC2CCCCC2)Cc2ccccc2)c(O)c1	82.6	0	?	-	-	0
C/C=C1\COC(C(=O)NCc2ccccc2)(C(F)(F)F)C=C1C=C(C)C (configuration not stated)	0	112.2	0	0	-	0
CC(C)CC#Cc1cnc2c(c1)C(=O)N([C@@H](C)CO)C[C@@H](C)[C@H](CN(C)C(=O)c1ccccc1F)O2	0	0	-	0	0	0
CCCN1[C@@H]2c3ccc(C4=CCCC4)c(=O)n3C[C@@H]2[C@@H](CO)[C@@H]1C(=O)NCCCN(C)C	0	0	-	0	0	-
COc1ccccc1-c1nnc(NC(=O)CCS(=O)(=O)c2ccc(F)cc2)o1	0	-	74	0	0	0
O=C(c1ccc(Cl)c(Cl)c1)N1CCC(=O)N([C@H](COCc2ccccc2)Cc2ccccc2)CC1	0	0	0	-	-	64.4
CCN(C[C@H]1N[C@@](CC)(C(=O)OC)[C@H]2C(=O)N(Cc3ccccc3)C(=O)[C@@H]12)C(=O)Nc1ccc(OC)cc1	0	0	0	0	0	87
CCNC(=O)C[C@@H]1CC[C@H]2[C@H](COc3ccc(NC(=O)C4CCCCC4)cc3C(=O)N2C)O1	0	0	0	0	0	0
C[C@@H]1CN([C@H](C)CO)C(=O)c2cc(NC(=O)Cc3cn(C)c4ccccc34)ccc2O[C@@H]1CN(C)Cc1ccc(C(=O)O)cc1	0	0	0	0	0	-
COCCn1c(=S)[nH]c2sc3c(c2c1=O)CCCC3	0	45.3	0	0	0	0
CN(C)CCCNC(=O)C[C@H]1CC[C@H]2[C@@H](COC[C@@H](O)CN2CC2CCCC2)O1	0	0	0	0	0	0
COC(=O)COc1cc(OCC(=O)OC)c2c(-c3ccccc3)cc(=O)oc2c1	0	64	0	0	-	0
CCCCN(C(C)=O)C1CC(=O)N(c2ccc(OCCC)cc2)C1=O (configuration not stated)	0	0	0	0	-	?
SMILES	EWS-Fli block	INS-1E GSIS act	PAX8 reporter	C2C12 statin	miR122 inh	Env fusion inh
O=c1c2c([N+](=O)[O-])cc([N+](=O)[O-])cc2sn1Cc1ccccc1	0	128.4	0	0	-	0
COC(CN(C(=O)CCl)C(C(=O)NC1CCCCC1)c1ccccc1C)OC (configuration not stated)	-	0	0	-	-	59
O=C(Nc1cccnc1)c1ccc(Cl)c(S(=O)(=O)N2CCCCCC2)c1	-	0	-	0	-	0
C[C@@H]1CN([C@@H](C)CO)C(=O)c2cc(-c3ccc(C#N)cc3)cnc2O[C@H]1CN(C)CC1CCCC1	0	0	0	0	0	0
CCOC(=O)c1cccc(NC(=O)c2ccc3c(c2)OCO3)c1	70.9	0	0	0	0	0
COc1ccc(CC(C)N2CCN(Cc3ccccc3)CC2)c(OC)c1 (configuration not stated)	0	0	-	96	0	-
Cc1ccc(NC(=O)NC2=N/C(=C(/C#N)C(=O)N3CCCC3)c3ccccc32)cc1	-	-	0	0	0	0
CC(=O)N(C)C[C@@H]1[C@@H](c2ccc(-c3cccnc3)cc2)[C@H](CO)N1C(=O)C1CC1	0	0	0	0	258[16.7 µM]	-
CCOc1ccc(Br)cc1S(=O)(=O)NC1CCCC1	0	-	0	0	93	-
O=C(C[C@@H]1CC[C@H]2[C@@H](COC[C@@H](O)CN2C(=O)Nc2ccc(Cl)cc2)O1)NCc1ccncn1	0	0	0	0	0	-
O=C(Nc1cccs1)NC1CCCC1	-	-	-	109.0	0	-
C[C@H](NC(=O)C[C@@H]1C=C[C@H](NC(=O)CN2CCOCC2)[C@@H](CO)O1)c1ccccc1	0	0	0	0	-	0
COc1ccc(S(=O)(=O)Nc2ccc3c(c2)C(=O)N([C@@H](C)CO)C[C@H](C)[C@@H](CN(C)S(=O)(=O)c2ccc(F)cc2)O3)cc1	0	0	-	-	0	0
C[C@H](O)C#Cc1cnc2c(c1)C(=O)N([C@@H](C)CO)C[C@H](C)[C@H](CN(C)Cc1ccccn1)O2	0	0	-	0	0	0
Cc1ccc(S(=O)(=O)Nc2cccc3c2O[C@@H](CN(C)C(=O)Nc2ccc(C(F)(F)F)cc2)[C@@H](C)CN([C@H](C)CO)C3=O)cc1	0	0	104.3	0	0	0
C[C@H](CO)N1C[C@H](C)[C@H](CN(C)C(=O)c2ccccc2)OCCCC[C@H](C)Oc2ccc(NC(=O)c3ccncc3)cc2C1=O	0	0	0	0	0	0
O=c1[nH]ncc2c3ccccc3n(Cc3ccccc3)c12	-	-	-	108	0	-
CNC[C@H]1Oc2cc(C#Cc3ccc(OC)cc3)ccc2S(=O)(=O)N([C@@H](C)CO)C[C@@H]1C	0	0	-	0	0	0
OC(c1ccc(OCc2ccccc2)cc1)c1nnc(-c2ccccc2)o1 (configuration not stated)	-	-	-	-	0	-
O=C(CN1CCN(S(=O)(=O)c2ccc(Br)cc2)CC1)Nc1ccc2c(c1)OCCO2	-	-	-	144	0	-
